The structures appear in SMILES notation. Compounds without any hit were thinned out: in the full panel of roughly 79,000, 15% have a hit. Unmarked numbers belong to inactive results. Calls of active or inactive are those of the source. Cut-off read from the data, not from the text of the source: active = growth inhibition above about 70%; inactive = the rest.

Assay [1] in a line: NCI Yeast Anticancer Drug Screen. Data for the rad50 strain (AID 155).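 Note: 0% = growth of vehicle-only cultures of the same strain.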 The following applies: S. cerevisiae rad50 strain growth inhibition; at 50.0 µM; stronger effect = higher value. A digest of the protocol: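 Inhibition values express reduced yeast growth in compound-treated cultures relative to vehicle-treated controls.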
Assay [2] can be described thus: NCI Yeast Anticancer Drug Screen. Data for the mec2-1 strain (AID 157). Particulars: S. cerevisiae mec2-1 strain, at 50.0 µM, stronger effect = higher value. A digest of the protocol: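 Mutant yeast (mec2-1) grown with compound; growth inhibition relative to vehicle control reported.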
Assay [3] in a line: NCI Yeast Anticancer Drug Screen. Data for the sgs1 mgt1 strain (AID 161).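 Note: 0% = growth of cultures given vehicle only.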 Particulars: S. cerevisiae sgs1 mgt1 strain, at 50.0 µM, stronger effect = higher value. In short, it runs like this: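 Growth of a repair-deficient yeast mutant was monitored after compound treatment and expressed as inhibition relative to vehicle-treated cultures.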
The nature of assay [4]: NCI Yeast Anticancer Drug Screen. Data for the cln2 rad14 strain (AID 165).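 Note: 0% = growth equal to vehicle treated cultures.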 The following applies: S. cerevisiae cln2 rad14 strain, at 50.0 µM, stronger effect = higher value. A digest of the protocol:
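Readout is yeast growth inhibition versus vehicle-treated controls, using a strain with cln2 and rad14 alterations exposed to compound.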

Assay [5] can be described thus: NCI Yeast Anticancer Drug Screen. Data for the bub3 strain (AID 167). Particulars: S. cerevisiae bub3 mutant strain, at 50.0 µM, stronger effect = higher value. In short, it runs like this: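 Steps: expose the mutant yeast strain to compound; grow alongside vehicle-treated cultures; measure growth; express inhibition against the vehicle cultures.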
Assay [6] can be described thus: NCI Yeast Anticancer Drug Screen. Data for the mlh1 rad18 strain (AID 175). Particulars: S. cerevisiae mlh1 rad18 strain growth inhibition; at 50.0 µM; stronger effect = higher value. A digest of the protocol: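 Genetically defined yeast (DNA repair-deficient) exposed to compounds; growth inhibition determined relative to vehicle.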

For `O=[N+]([O-])c1cc(Cl)c(Cl)c([N+](=O)[O-])c1Cl`, the growth inhibition in assay [1] is -7.05%; in assay [2] it was -18.3%; in assay [3], 6.4%; in assay [4], -23.8%; in assay [5] it was -1.95%; in assay [6], 6.8%.

For `O=C=Nc1ccc(Br)cc1`, the growth inhibition in assay [1] is 25.6%; in assay [2] it was 11.6%; in assay [3], 15.8%; in assay [4], -17.2%; in assay [5] it was 23.9%; in assay [6] it was 29.4%.

For `CN(C)CCCN1CCCCC1`, the growth inhibition in assay [1] is 8.7%; in assay [2], -0.65%; in assay [3] it was -4.45%; in assay [4] it was 3.8%; in assay [5], 7.05%; in assay [6] it was -8%.

As for `Clc1cccc(Cl)c1NC1=NCCS1`, the growth inhibition was -11.7% in assay [1]; -20.8% in assay [2]; 12.7% in assay [3]; 6.1% in assay [4]; -2.25% in assay [5]; 6.45% in assay [6].

On to `O=c1[nH]c(=O)[nH]c(=O)[nH]1`, for which the growth inhibition is 25.6% in assay [1]; -16.1% in assay [2]; -12.9% in assay [3]; -42.8% in assay [4]; 1.1% in assay [5]; 27.6% in assay [6].

As for `CC(=O)OC[C@]12CCC(C)=C[C@H]1O[C@@H]1[C@H](O)[C@@H](OC(C)=O)[C@@]2(C)[C@@]12CO2`, the growth inhibition is -9.2% in assay [1]; -26.6% in assay [2]; 14.9% in assay [3]; -3.45% in assay [4]; -1.3% in assay [5]; -6.7% in assay [6].

Consider `CC(C)[C@@H]1ON1C(C)c1ccccc1` (some centres undefined), for which the growth inhibition in assay [1] is 21.3%; in assay [2], -10.1%; in assay [3], 25.8%; in assay [4], 11.6%; in assay [5] it was 27.4%; in assay [6] it was 16%.

`O=S1(=O)CC2(N3CCOCC3)C3CCC(C3)C21` (centres undefined): the growth inhibition is 24% in assay [1]; 4.6% in assay [2]; 0.6% in assay [3]; -0.4% in assay [4]; 9.15% in assay [5]; 11.6% in assay [6].

For `Oc1c(Cl)cccc1Cl`, the growth inhibition is -22.4% in assay [1]; -51.9% in assay [2]; -63% in assay [3]; -1.6% in assay [4]; -55.1% in assay [5]; 3.4% in assay [6].

Consider `CCOP(O)(=S)OCC.[Sm]`, for which the growth inhibition in assay [1] is 1.65%; in assay [2], -14.6%; in assay [3], -7.65%; in assay [4], -43.1%; in assay [5], -17.9%; in assay [6], -15.8%.

Consider `CC1(C)CCC[N+]1(C)CCC(C(N)=O)(c1ccccc1)c1ccccc1` (centres undefined), for which the growth inhibition in assay [1] is 12.7%; in assay [2] it was 5.3%; in assay [3], 6.6%; in assay [4] it was 4.45%; in assay [5], 8.8%; in assay [6], 3.35%.

Consider `Nc1ccc2ncccc2c1` (tested in a mixture with another compound), for which the growth inhibition in assay [1] is 39.2%; in assay [2] it was 97.5% (active); in assay [3] it was 45.5%; in assay [4], 56.4%; in assay [5] it was 46.5%; in assay [6] it was 26.2%.

Consider `CC(=O)C1(O)CCC2(O)C3(O)CC=C4CC(O)CCC4(C)C3CC(OC(=O)c3ccc(O)cc3)C12C` (centres undefined), for which the growth inhibition in assay [1] is 8.5%; in assay [2], 2.85%; in assay [3] it was -12.8%; in assay [4], -1.7%; in assay [5], -1.6%; in assay [6], -50.4%.

For `COc1cc([As](=O)(O)O)c(OC)cc1N`, the growth inhibition in assay [1] is -9.7%; in assay [2], 6.6%; in assay [3], -0.9%; in assay [4], -55.7%; in assay [5], 5.5%; in assay [6] it was -17.1%.

In the case of `[Au].[NH-]CC[NH-].[NH-]CC[NH-]`, the growth inhibition was 9.45% in assay [1]; -5.5% in assay [2]; -17.4% in assay [3]; -7.05% in assay [4]; -0.55% in assay [5]; -12.5% in assay [6].

As to `O=C(CCc1ccccc1)Nc1ccc(Cl)cc1C(=O)c1ccccc1`, the growth inhibition in assay [1] was -0.85%; in assay [2], 20.2%; in assay [3] it was 24.4%; in assay [4] it was -26.2%; in assay [5], 54.1%; in assay [6], 28.6%.

For `[Se]=P(c1ccccc1)(N1CC1)N1CC1`, the growth inhibition in assay [1] is 33.2%; in assay [2], 10.2%; in assay [3] it was 11.8%; in assay [4], 3.55%; in assay [5], -1.3%; in assay [6], 6.85%.

As for `NNN1CCN(N)CC1`, the growth inhibition in assay [1] is 11.1%; in assay [2], -12.2%; in assay [3], 6.35%; in assay [4], -8.35%; in assay [5] it was 17.1%; in assay [6] it was 4.35%.

Consider `CCOC(=O)C(Cc1ccc(N(CCCl)CCCl)cc1)NC(=O)C(C)NC(C)=O` (centres undefined), for which the growth inhibition in assay [1] was 0.45%; in assay [2] it was -7.3%; in assay [3] it was -15.5%; in assay [4], 15.7%; in assay [5] it was -0.6%; in assay [6] it was 7%.

In the case of `Nc1nc(CC(N)C(=O)O)c[se]1` (centres undefined), the growth inhibition was 56.8% in assay [1]; 28.4% in assay [2]; 21.1% in assay [3]; 5.35% in assay [4]; 21.3% in assay [5]; 11% in assay [6].

In the case of `C[Si](C)(C)[C@@]1([Se]c2ccccc2)CC[C@@H]1C(=O)c1ccccc1`, the growth inhibition was -11.6% in assay [1]; -26.4% in assay [2]; -26.4% in assay [3]; -18.2% in assay [4]; -27.4% in assay [5]; -23.9% in assay [6].

As to `O=C(CI)NCCNC(=O)CI`, the growth inhibition in assay [1] was 11.1%; in assay [2] it was 16.2%; in assay [3] it was 21.4%; in assay [4], 20.6%; in assay [5], 10.6%; in assay [6] it was 39.5%.

With `Cn1c(=O)oc(=O)c2ccccc21`, the growth inhibition in assay [1] was -0.45%; in assay [2], -15.3%; in assay [3], -17.4%; in assay [4] it was -3.1%; in assay [5] it was -27.4%; in assay [6], 6.85%.

For the compound `c1ccc2c(c1)c1ccccc1c1n[se]nc21`, the growth inhibition in assay [1] was -4.7%; in assay [2], -1.5%; in assay [3], 2.75%; in assay [4] it was -6.25%; in assay [5] it was 7.55%; in assay [6], 11.9%.

With `O=C1OC(C(O)CO)C(O)=C1OC[N+]1(CCCl)CCN(CCCl)CC1` (centres undefined), the growth inhibition is 11.8% in assay [1]; 12.7% in assay [2]; 4.9% in assay [3]; 4.7% in assay [4]; 10.3% in assay [5]; 9.4% in assay [6].

As to `Clc1cc[c]([Sb]2([c]3ccc(Cl)cc3)([c]3ccc(Cl)cc3)[O]C(C(Cl)(Cl)Cl)[O]2)cc1` (centres undefined), the growth inhibition was 98.3% (active) in assay [1]; 98.5% (active) in assay [2]; 98.2% (active) in assay [3]; 98.2% (active) in assay [4]; 97% (active) in assay [5]; 97.8% (active) in assay [6].

For the compound `COc1c2c(cc3c1OCO3)[C@]13C=C[C@H](OC)C[C@H]1N(C2)CC3O` (some centres undefined), the growth inhibition in assay [1] was 17.2%; in assay [2], 5.75%; in assay [3] it was 3.6%; in assay [4] it was -0.55%; in assay [5], 1.55%; in assay [6] it was -53.9%.

Turning to `CN(C)NP(=O)(c1ccccc1)c1ccccc1`, the growth inhibition in assay [1] is 0.05%; in assay [2], -3.05%; in assay [3], -4.45%; in assay [4] it was -10.5%; in assay [5] it was 7.75%; in assay [6], -2.9%.

`CC(=O)Nc1cccc([As]=O)c1` (centres undefined): the growth inhibition in assay [1] is 11.5%; in assay [2] it was 2.75%; in assay [3] it was 9.95%; in assay [4], 7.6%; in assay [5], -10.8%; in assay [6], 19.1%.

Take `CCOP(=O)(OCC)C(O)C(C)C` (centres undefined): the growth inhibition is 3.5% in assay [1]; 16.9% in assay [2]; 5.2% in assay [3]; -19.8% in assay [4]; 7.5% in assay [5]; 0.35% in assay [6].

For `CN(CCC(=O)O)C1=Nc2ccc(Cl)cc2C(c2ccccc2)=[N+]([O-])C1`, the growth inhibition was 1.75% in assay [1]; 6.15% in assay [2]; -14.2% in assay [3]; -1.4% in assay [4]; 16.2% in assay [5]; 6.85% in assay [6].

For the compound `COc1cc(C)c(C(CC(=O)O)CC(=O)N(CCCl)CCCl)cc1C(C)C` (centres undefined), the growth inhibition in assay [1] was 60.4%; in assay [2] it was 4.3%; in assay [3], 20.1%; in assay [4], 28.2%; in assay [5], 4.5%; in assay [6], 57.6%.

Turning to `CCC1(C(C)C=C(C)C)C(=O)NC(=O)NC1=O` (centres undefined), the growth inhibition in assay [1] is -28.6%; in assay [2] it was -12.4%; in assay [3], -4.75%; in assay [4] it was 1.45%; in assay [5], 10.3%; in assay [6], -10.2%.

On to `CC1CC[Si](C)(C)CC12C(=O)NC(=O)NC2=O` (centres undefined), for which the growth inhibition in assay [1] is 6.65%; in assay [2], 1.95%; in assay [3], 19.6%; in assay [4] it was -0.05%; in assay [5], 10.1%; in assay [6] it was -7.05%.

On to `CC1=C2[C@H]3OC(=O)[C@@H](C)[C@@H]3CC[C@@]2(C)C=CC1=O`, for which the growth inhibition in assay [1] is 20.6%; in assay [2], 5.9%; in assay [3], 1.15%; in assay [4], 15.2%; in assay [5], 2.25%; in assay [6] it was 12.6%.

Take `O=C(COc1ccc(Cl)c(Cl)c1)Nc1ccc[n+](Cc2ccc(S(=O)(=O)F)c(Cl)c2)c1`: the growth inhibition in assay [1] is 62%; in assay [2], 94.3% (active); in assay [3], 98.3% (active); in assay [4] it was 95.8% (active); in assay [5], 94.8% (active); in assay [6], 99.5% (active).

Consider `O=C1CCCN1CC#CCN1C[C@@H]2C3CCC(C3)[C@@H]2C1`, for which the growth inhibition is -2.8% in assay [1]; -8.5% in assay [2]; 6.25% in assay [3]; 29.4% in assay [4]; 17% in assay [5]; 27.6% in assay [6].

`CN(C)[C@@H]1C(=O)C(C(N)=O)=C(O)[C@@]2(O)C(=O)C3=C(O)c4c(O)ccc(Cl)c4[C@@](C)(O)[C@H]3C[C@@H]12`: the growth inhibition in assay [1] was -16.9%; in assay [2] it was 1.1%; in assay [3], 13.2%; in assay [4] it was -6.6%; in assay [5] it was -8.8%; in assay [6], -4.1%.

Regarding `O=C(COc1cccc(Cl)c1Cl)Nc1ccc[n+](Cc2ccc(S(=O)(=O)F)cc2)c1`, the growth inhibition in assay [1] was 20.4%; in assay [2], 0.15%; in assay [3], -5.45%; in assay [4], 31.2%; in assay [5] it was 7.4%; in assay [6] it was 28.6%.

The record behind these values is PubChem BioAssay (NCI).
